Where two headings read alike, the source gives them in different places.
Assays:
AAK1 = system: AAK1; set-up: species or system human, MV4-11 + K-562 + COLO205 + SK-N-BE2 + OVCAR-8; details: read-out: apparent Kd, n = 1
CLK1 = system: CLK1; set-up: species or system human, MV4-11 + K-562 + COLO205 + SK-N-BE2 + OVCAR-8; details: read-out: apparent Kd, compound concentrations: 100 nM and 1000 nM (sheet 'Samples'), n = 1
CLK4 = system: CLK4; set-up: species or system human, MV4-11 + K-562 + COLO205 + SK-N-BE2 + OVCAR-8; details: read-out: apparent Kd, compound concentrations: 100 nM and 1000 nM (sheet 'Samples'), n = 1
FLT3 = system: FLT3; set-up: species or system human, MV4-11 + K-562 + COLO205 + SK-N-BE2 + OVCAR-8; details: read-out: apparent Kd, compound concentrations: 100 nM and 1000 nM (sheet 'Samples'), n = 1
GSK3A = system: GSK3A; set-up: species or system human, MV4-11 + K-562 + COLO205 + SK-N-BE2 + OVCAR-8; details: read-out: apparent Kd, n = 1
GSK3B = system: GSK3B; set-up: species or system human, MV4-11 + K-562 + COLO205 + SK-N-BE2 + OVCAR-8; details: read-out: apparent Kd, n = 1
MELK = system: MELK; set-up: species or system human, MV4-11 + K-562 + COLO205 + SK-N-BE2 + OVCAR-8; details: read-out: apparent Kd, n = 1
NUAK1 = system: NUAK1; set-up: species or system human, MV4-11 + K-562 + COLO205 + SK-N-BE2 + OVCAR-8; details: read-out: apparent Kd, n = 1
Q6ZSR9 = Q6ZSR9 (human, UniProt Q6ZSR9); set-up: species or system MV4-11 + K-562 + COLO205 + SK-N-BE2 + OVCAR-8; details: read-out: apparent Kd, n = 1
BMP2K = system: BMP2K; set-up: species or system human, MV4-11 + K-562 + COLO205 + SK-N-BE2 + OVCAR-8; details: read-out: apparent Kd, n = 1
CSNK2A1;CSNK2A3 = system: CSNK2A1;CSNK2A3; set-up: species or system human, MV4-11 + K-562 + COLO205 + SK-N-BE2 + OVCAR-8; details: read-out: apparent Kd, n = 1
CSNK2A2 = system: CSNK2A2; set-up: species or system human, MV4-11 + K-562 + COLO205 + SK-N-BE2 + OVCAR-8; details: read-out: apparent Kd, n = 1
FLT4 = system: FLT4; set-up: species or system human, MV4-11 + K-562 + COLO205 + SK-N-BE2 + OVCAR-8; details: read-out: apparent Kd; compound concentrations: 100 nM and 1000 nM (sheet 'Samples'), CATDS: 1.2160517778916E-2; n = 1
GAK = system: GAK; set-up: species or system human, MV4-11 + K-562 + COLO205 + SK-N-BE2 + OVCAR-8; details: read-out: apparent Kd; compound concentrations: 100 nM and 1000 nM (sheet 'Samples'), CATDS: 1.5691521545656201E-2; n = 1
PAK4 = system: PAK4; set-up: species or system human, MV4-11 + K-562 + COLO205 + SK-N-BE2 + OVCAR-8; details: read-out: apparent Kd, n = 1
PKN1 = system: PKN1; set-up: species or system human, MV4-11 + K-562 + COLO205 + SK-N-BE2 + OVCAR-8; details: read-out: apparent Kd; compound concentrations: 100 nM and 1000 nM (sheet 'Samples'), CATDS: 1.1966323436805501E-2; n = 1
RET = system: RET; set-up: species or system human, MV4-11 + K-562 + COLO205 + SK-N-BE2 + OVCAR-8; details: read-out: apparent Kd, n = 1
SIK2 = system: SIK2; set-up: species or system human, MV4-11 + K-562 + COLO205 + SK-N-BE2 + OVCAR-8; details: read-out: apparent Kd, n = 1
[1] = compound concentrations:100 nM and 1000 nM (sheet 'Samples')

Sequence of Q6ZSR9 (Q6ZSR9 whole entry, looked up): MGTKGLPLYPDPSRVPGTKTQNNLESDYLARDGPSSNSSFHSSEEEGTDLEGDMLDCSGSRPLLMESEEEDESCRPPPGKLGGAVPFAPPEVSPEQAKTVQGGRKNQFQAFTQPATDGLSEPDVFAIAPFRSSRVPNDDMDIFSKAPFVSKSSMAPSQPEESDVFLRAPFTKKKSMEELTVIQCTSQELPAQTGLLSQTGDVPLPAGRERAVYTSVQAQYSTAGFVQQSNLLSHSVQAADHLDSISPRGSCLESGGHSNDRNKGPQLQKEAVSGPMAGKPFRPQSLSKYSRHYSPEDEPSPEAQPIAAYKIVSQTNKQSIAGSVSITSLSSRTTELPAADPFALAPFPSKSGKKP

c1cnn2ncc(-c3ccnc(Nc4ccc5c(c4)OCCO5)n3)c2c1 [GW806290X]
potency estimated from few doses (AAK1; compound concentrations: 100 nM and 1000 nM (sheet 'Samples'), CATDS: 2.3873616537329799E-2): 1080 nM | potency estimated from few doses (CLK1; CATDS: 6.6494036250362598E-2): 106 nM | potency estimated from few doses (CLK4; CATDS: 9.8127081360261201E-2): 57.2 nM | potency estimated from few doses (FLT3; CATDS: 9.3011022280108296E-2): 61.9 nM | potency estimated from few doses (GSK3A; compound concentrations: 100 nM and 1000 nM (sheet 'Samples'), CATDS: 3.86716280658417E-2): 308 nM | potency estimated from few doses (GSK3B; compound concentrations: 100 nM and 1000 nM (sheet 'Samples'), CATDS: 6.1886578646693099E-2): 121 nM | potency estimated from few doses (MELK; compound concentrations: 100 nM and 1000 nM (sheet 'Samples'), CATDS: 1.9268078616401899E-2): 2360 nM | potency estimated from few doses (NUAK1; compound concentrations: 100 nM and 1000 nM (sheet 'Samples'), CATDS: 2.7516933063414101E-2): 713 nM | potency estimated from few doses (Q6ZSR9; compound concentrations: 100 nM and 1000 nM (sheet 'Samples'), CATDS: 2.3514563204250299E-2): 1130 nM

CNCc1ccc(-c2cc(-c3nc(-c4ccc(S(=O)(=O)C(C)C)cc4)cnc3N)on2)cc1 [VE-822]
potency estimated from few doses (AAK1; [1]): 1850 nM | potency estimated from few doses (GSK3A; [1]): 684 nM | potency estimated from few doses (GSK3B; [1]): 810 nM | potency estimated from few doses (Q6ZSR9; [1]): 1240 nM

COc1cc[nH]c1/C=C1\C(=O)Nc2ccc(F)c(C#CC3(O)CCNCC3)c21.Cl [RO0282986-001]
potency estimated from few doses (AAK1; compound concentrations: 100 nM and 1000 nM (sheet 'Samples'), CATDS: 4.4387438114571E-2): 51.7 nM | potency estimated from few doses (BMP2K; compound concentrations: 100 nM and 1000 nM (sheet 'Samples'), CATDS: 9.1500909624849303E-2): 17.8 nM | potency estimated from few doses (CLK1; CATDS: 1.0356916336546E-2): 1160 nM | potency estimated from few doses (CLK4; CATDS: 1.25074250244867E-2): 634 nM | potency estimated from few doses (CSNK2A1;CSNK2A3; compound concentrations: 100 nM and 1000 nM (sheet 'Samples'), CATDS: 1.42353528510114E-2): 450 nM | potency estimated from few doses (CSNK2A2; compound concentrations: 100 nM and 1000 nM (sheet 'Samples'), CATDS: 2.2066768869253801E-2): 173 nM | potency estimated from few doses (FLT3; CATDS: 4.9574860121956603E-2): 43.6 nM | potency estimated from few doses (FLT4): 687 nM | potency estimated from few doses (GAK): 356 nM | potency estimated from few doses (GSK3A; compound concentrations: 100 nM and 1000 nM (sheet 'Samples'), CATDS: 1.8964305572366599E-2): 235 nM | potency estimated from few doses (GSK3B; compound concentrations: 100 nM and 1000 nM (sheet 'Samples'), CATDS: 1.5746210655388199E-2): 353 nM | potency estimated from few doses (MELK; compound concentrations: 100 nM and 1000 nM (sheet 'Samples'), CATDS: 1.9967026123172499E-2): 211 nM | potency estimated from few doses (NUAK1; compound concentrations: 100 nM and 1000 nM (sheet 'Samples'), CATDS: 4.1010981116741001E-2): 58.6 nM | potency estimated from few doses (PAK4; compound concentrations: 100 nM and 1000 nM (sheet 'Samples'), CATDS: 2.1447100630881601E-2): 183 nM | potency estimated from few doses (PKN1): 720 nM | potency estimated from few doses (Q6ZSR9; compound concentrations: 100 nM and 1000 nM (sheet 'Samples'), CATDS: 3.8240338432775099E-2): 65.6 nM | potency estimated from few doses (RET; compound concentrations: 100 nM and 1000 nM (sheet 'Samples'), CATDS: 4.4247015083228598E-2): 52 nM | potency estimated from few doses (SIK2; compound concentrations: 100 nM and 1000 nM (sheet 'Samples'), CATDS: 1.2903831315266401E-2): 581 nM

COc1ccc(Nc2nccc(-c3ccc(NC(=O)c4cc5cc(F)ccc5[nH]4)cc3)n2)cc1 [GSK1229496A]
potency estimated from few doses (AAK1; compound concentrations: 100 nM and 1000 nM (sheet 'Samples'), CATDS: 0.25032000609497101): 1830 nM

O=C(O)C(F)(F)F.O=c1[nH]ccc2nc(N[C@@H]3CCNC3)nc(Nc3cc(Cl)cc(Cl)c3)c12 [GSK2188764A]
potency estimated from few doses (AAK1; [1]): 114 nM | potency estimated from few doses (BMP2K; [1]): 749 nM | potency estimated from few doses (CSNK2A1;CSNK2A3; [1]): 239 nM | potency estimated from few doses (CSNK2A2; [1]): 585 nM | potency estimated from few doses (MELK; [1]): 765 nM | potency estimated from few doses (NUAK1; [1]): 27.4 nM | potency estimated from few doses (PAK4; [1]): 11 nM | potency estimated from few doses (Q6ZSR9; [1]): 151 nM | potency estimated from few doses (RET; [1]): 1350 nM | potency estimated from few doses (SIK2; [1]): 1440 nM
